Compound activity as filed in PubChem.
An excerpt weighted towards active compounds, which were near 1.4% of everything screened.
LYPLA2 inh: LYPLA2 inhibitors, primary screen, counter-screen for PME1 inhibitor project, biochemical, fluorescence polarization, FP-Rh probe ABPP | recombinant LYPLA2 | AID 2177, 2009 | inhibition, % at 5.9 µM | Acyl-protein thioesterase 2 (Homo sapiens), O95372 | hit rate 0.38% among 320,000;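 active = inhibition above the screen-wide mean plus 3 SD, limit set per campaign, cut at about 26% in these data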;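 also: 0% = LYPLA2 with DMSO and 100% = wells lacking LYPLA2 enzyme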
Target sequence (O95372 whole entry, looked up): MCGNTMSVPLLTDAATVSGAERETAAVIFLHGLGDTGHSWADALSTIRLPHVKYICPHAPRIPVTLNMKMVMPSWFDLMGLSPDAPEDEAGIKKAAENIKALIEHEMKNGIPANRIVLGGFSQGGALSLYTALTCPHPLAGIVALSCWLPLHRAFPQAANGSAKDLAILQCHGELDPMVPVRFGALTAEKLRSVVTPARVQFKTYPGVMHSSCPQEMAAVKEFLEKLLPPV
ZTA DNA inh: ZTA (EBV) inhibition in EBNA-1 counter-screen | P03206 | ZTA-DNA binding, fluorescence polarization | inhibition, % at 11 µM | hit rate 0.15% among 320,000; in the data active = inhibition above about 33%
Target sequence (P03206 whole entry, looked up): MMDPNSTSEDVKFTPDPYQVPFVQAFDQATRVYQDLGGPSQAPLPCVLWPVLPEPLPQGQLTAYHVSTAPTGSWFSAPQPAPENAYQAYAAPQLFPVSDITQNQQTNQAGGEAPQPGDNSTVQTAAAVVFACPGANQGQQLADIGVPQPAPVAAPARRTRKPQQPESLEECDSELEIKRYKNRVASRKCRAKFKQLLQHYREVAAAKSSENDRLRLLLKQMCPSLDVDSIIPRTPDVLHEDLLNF
EBNA-1 inhibitor: EBNA-1 DNA-binding inhibitors, primary screen, biochemical, fluorescence polarization; hit rate 0.34% among 300,000; inhibition, % at 14.8 µM; AID 1950, 2009; in the data active = inhibition above about 28%
LANA-H2B inh: blockers of LANA interaction with H2A/H2B – biochemical, FP readout, HTS, primary screen. hit rate 0.6% among 320,000. cell-free LANA-H2A/H2B peptide, fluorescence polarization. Protein LANA1 (Human herpesvirus 8 type P (isolate GK18)), Q9QR71. inhibition, % (test concentration not listed); in the data active = inhibition mostly above about 10%, no sharp cut-off; inactive = mostly below about 6.7%
LYPLA1 counter: LYPLA1 inhibitors, primary screen, counter-screen for PME1 inhibitor project, biochemical, fluorescence polarization, FP-Rh probe ABPP; Acyl-protein thioesterase 1 (Homo sapiens), O75608; recombinant LYPLA1; inhibition, % at 5.9 µM; hit rate 0.16% among 320,000; AID 2174, 2009;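 active = inhibition above the mean of all tested compounds plus 3 SD, set per campaign, cut at about 14% in these data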;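 also: inhibitors block serine hydrolase probe labeling of LYPLA1 so polarization falls; 0% = enzyme with DMSO and 100% = wells lacking LYPLA1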
EBNA-1 inh conf: EBNA-1 DNA-binding inhibitors, retest, confirmation, biochemical, fluorescence polarization, triplicate; shares compounds with EBNA-1 inhibitor; inhibition, % at 14.8 µM; AID 2292, 2010; hit rate 35% among 830; Recombinant EBNA-1 DBD, Cy5-DNA fluorescence polarization;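 active = mean inhibition across replicates above a set limit taken from the earlier primary screen, cut at about 28% in these data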;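 also: plate controls were EBNA-1 protein with DMSO for no effect and wells lacking EBNA-1 for full effect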
ZTA DNA inh trip: EBV Zta DNA binding inhibitors, counter-screen for EBNA-1 inhibitor project, biochemical, fluorescence polarization, triplicate. inhibition, % at 11.1 µM. 830 tested, under 10 active. Zta-ZRE DNA binding, Cy5 fluorescence polarization. AID 2328, 2010. shares compounds with EBNA-1 inhibitor;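 active = mean inhibition over triplicates above a set limit taken from the primary EBNA-1 screen, cut at about 37% in these data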;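 also: purified full length Zta protein with Cy5 labeled ZRE DNA probe; 0% = Zta with DMSO and 100% = wells lacking Zta protein; inhibitors lower polarization by freeing the labeled DNA probe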
* hit, by the source's call; / = no result given; + = active, no number.

SMILES | LYPLA2 inh | ZTA DNA inh | EBNA-1 inhibitor | LANA-H2B inh | LYPLA1 counter | EBNA-1 inh conf | ZTA DNA inh trip
Cc1ccc2nc(-c3ccc(NC(=O)CCN4C(=O)c5ccccc5C4=O)cc3)sc2c1 | 1 | -8 | -14 | -4 | 1 | / | /
CC1=C(C(=O)OC2CCCC(C)C2)C(c2ccccc2)NC(=O)N1 (stereo unspecified) | -3 | -3 | 5 | 3 | -4 | / | /
CCOc1ncccc1C(=O)OCC(=O)Nc1ccc(C(N)=O)cc1 | 5 | -5 | + | -2 | 0 | 7 | 11
C=CC[C@@H](CC(=O)N[C@H](CO)Cc1ccccc1)C(=O)N[C@@H](COC(=O)[C@@H](CC=C)CC(=O)OC(C)(C)C)Cc1ccccc1 | / | / | / | -126 | / | / | /
O=C(Cc1ccccc1)N/N=C/c1cc(Br)cc(Br)c1O | 2 | 0 | -12 | -1 | 0 | / | /
COc1cc(NC(=O)c2ccc(C)c([N+](=O)[O-])c2)ccc1NC(=O)c1ccco1 | 0 | -12 | 51* | 4 | -5 | 14 | -6
Oc1[nH]c2ccccc2c1N=Nc1ccc(F)cc1 | -11 | 9 | 8 | -4 | -5 | / | /
Cc1ccc(/C(N)=N/OC(=O)c2ccc3ccccc3c2)cc1 | 4 | 9 | 31* | 3 | 0 | 42* | 11
N#Cc1cc[n+](CC(=O)c2ccc(NC(=O)c3ccccc3)cc2)cc1 | -5 | -9 | 0 | -1 | -5 | / | /
COC(=O)c1ccc(NC(=O)Cn2nc(-c3ccncc3)nc2SCC(=O)Nc2nccs2)cc1 | -35 | -17 | 52* | 4 | -17 | 35* | -14
O=C(Cn1c(-c2ccccc2Cl)nc2ccccc21)Nc1cccc(Cl)c1 | -4 | 3 | 5 | / | -7 | / | /
COc1ccc(/C=C/C(=O)Nc2ccccc2)cc1OC | 2 | 15 | 9 | 0 | -2 | / | /
Cc1cc(/C=C2\SC(=S)N(C)C2=O)c(C)n1-c1ccccc1O | -16 | 16 | 35* | 2 | -12 | 43* | -5
COc1ccccc1Nc1ncc(C(=O)Nc2ccc(OC)c(OC)c2)c2ccccc12 | 2 | 1 | 80* | -3 | 0 | 55* | 4
CCCCOc1ccc(C(=O)Nn2c(-c3cccs3)nc3ccccc3c2=O)cc1 | -8 | 3 | 95* | -1 | 1 | 41* | 0
COc1ccccc1C(=O)Nc1nc2ccccc2s1 | -6 | -12 | 31* | 0 | -4 | -5 | -2
Cc1cc(N2CCOCC2)ccc1/C=C1\NC(=O)N(CC(=O)Nc2ccc(F)cc2)C1=O | -1 | -15 | 15 | 4 | -3 | / | /
CC1=CC(=C(C#N)C#N)C=C(C)N1CCN1CCN(C(=O)Nc2ccc(Cl)c(Cl)c2)CC1 | -86 | 12 | 76* | 1 | -37 | 65* | 4
O=C1N/C(=C\c2ccccc2)C(O)=C1C=NCc1ccccc1 | 0 | -6 | 33* | / | -4 | 10 | 9
Cc1ccc2[nH]c3c(=O)n(Cc4ccco4)cnc3c2c1 | 3 | 15 | 51* | 5 | 2 | 55* | 4
CS(=O)(=O)c1ccc(-c2cccc(NC(=O)c3ccc(Br)o3)c2)nn1 | 4 | -1 | 38* | -5 | 0 | 28* | -7
O=C(Nc1nc2cc3c(cc2s1)OCCO3)c1ccc(N2C(=O)CCC2=O)cc1 | 3 | -2 | 62* | 2 | -1 | 57* | 23
CCOC(=O)c1sc(NC(=O)COc2ccc3c(c2)OCO3)nc1C | -1 | 10 | 65* | -2 | -9 | 124* | 3
Cc1cc(NC(=O)CS(=O)(=O)c2ccc(Cl)cc2)no1 | 1 | 1 | -2 | -1 | -1 | / | /
O=C(Nc1nnc(S(=O)(=O)N2CCCCC2)s1)c1cccc(Br)c1 | -4 | 8 | 4 | -6 | -1 | / | /
SMILES | LYPLA2 inh | ZTA DNA inh | EBNA-1 inhibitor | LANA-H2B inh | LYPLA1 counter | EBNA-1 inh conf | ZTA DNA inh trip
CCOC(=O)Nc1ccc2c(COC(=O)CN(C)S(=O)(=O)c3ccc(C)cc3)cc(=O)oc2c1 | -5 | 0 | 56* | 0 | -2 | 20 | 20
Cc1cccc(NC(=O)c2cc(=O)[nH]c3ccccc23)c1 | -6 | -2 | 0 | 2 | -3 | / | /
CC(=O)c1ccc(NC(=O)N2CCN(c3cccc(Cl)c3)CC2)cc1 | 5 | -14 | -7 | 1 | 0 | / | /
COc1ccc(S(=O)(=O)NNC(=O)c2cc3c4ccccc4n(C)c3s2)cc1 | 3 | -8 | 32* | 6 | 0 | 18 | 3
Cc1ccc2nc(NC(=O)C3CCCN3C(=O)OC(C)(C)C)sc2c1 (stereo unspecified) | -1 | 13 | 4 | 1 | -1 | / | /
O=C(CSc1nnc2c3c4c(sc3ncn12)CCCC4)NCc1ccco1 | 8 | 2 | 32* | 1 | -1 | -1 | 0
Cc1cccc(NC(=O)CNC(=O)COc2ccc(C(=O)c3ccc(F)cc3)cc2)c1C | -2 | -18 | 41* | 1 | -6 | 6 | -2
C=CCOc1ccc(-c2nc3c(c(=O)[nH]c(=O)n3Cc3ccccc3)n2CCCOC)cc1 | 11 | 16 | 29* | 1 | 8 | -2 | -3
CCCNC(=O)C1CCC(CNS(=O)(=O)c2ccc3c(c2)N(C(C)=O)CCO3)CC1 (stereo unspecified) | 3 | -3 | 0 | 1 | 2 | / | /
CN1C(=O)CC(C(=O)Nc2ccccc2F)SC1=Nc1ccc2c(c1)OCO2 (stereo unspecified) | 9 | -2 | 28* | -3 | 1 | 50* | 4
COc1ccc(CCNC(=O)CCCOc2ccc(C)cc2)cc1OC | 3 | 12 | 8 | 2 | 1 | / | /
CCOc1ccc(Nc2ncnc3c2nnn3Cc2ccccc2)cc1 | 7 | -2 | 36* | 2 | 0 | 9 | -8
O=C(CSc1ncccc1-c1nc2ccccc2[nH]1)N1CCc2ccccc21 | -9 | -7 | 32* | 4 | -9 | 9 | 4
COc1n[nH]c(C(=O)Nc2nc3ccccc3s2)c1[N+](=O)[O-] | 2 | 0 | 34* | -6 | 4 | 0 | -3
CC(=O)N1CCN(Cc2nc3cc(NC(=O)COc4cccc(C)c4)ccc3n2C)CC1 | 2 | -9 | 6 | -8 | 0 | / | /
O=C(CC(Sc1n[nH]c(-c2ccccc2)n1)c1ccccc1)NCc1ccccc1 (stereo unspecified) | 3 | 2 | 33* | -2 | 0 | 10 | 9
